This passage reports growth results from PubChem BioAssay (NCI).

Among the test systems are NCI-H23 lung; NCI-H226 lung; NCI-H322M lung; HOP-62 NSCLC; NCI-H460 lung; HOP-92 NSCLC; NCI-H522 lung; A549/ATCC NSCLC; 786-0 renal; COLO 205 colon; DU-145 prostate; K-562 leukemia; MALME-3M melanoma; MDA-MB-231 breast; SF-268 CNS; SF-295 CNS; SF-539 CNS; UACC-257 melanoma; RXF 393 renal.
Holding throughout (assay): NCI-60 one-dose screen, 48 h (100 = growth as untreated, 0 = no growth, -100 = all killed)
Holding throughout (conditions): 10 µM unless noted

About 83,000 compounds went through this panel and 20% of them were active in at least one assay; those are over-represented in the sample as a whole.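 Results are percent growth after 48 hours of single-concentration exposure. 100 means growth as in untreated cells, lower positive values show inhibition; negative values down to -100 show cell death.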 Values without a mark were called inactive. Active and inactive are the calls of the source. The calls were made as follows: active = growth percent below 10; inactive = the rest.

Regarding `O=C1c2ccccc2C(=O)c2cc(Cn3cc[n+](Cc4ccc5ccccc5c4)c3)ccc21`, the growth is 75.6% in the assay with NCI-H23 lung; 83.3% with NCI-H226 lung; 91% in the assay with NCI-H322M lung; 107% in the assay on HOP-62 NSCLC; 94% in the assay on NCI-H460 lung; 47.8% in the assay with HOP-92 NSCLC. In addition, the growth with NCI-H522 lung was 38.9%; with A549/ATCC NSCLC, 110%; in the assay with 786-0 renal, 98.8%; in the assay on COLO 205 colon, 58.6%; in the assay on DU-145 prostate, 115%; with K-562 leukemia, 32.5%. In addition, the growth is 66.5% with MALME-3M melanoma; 81.4% in the assay with MDA-MB-231 breast; 72.5% with SF-268 CNS; 94.9% with SF-295 CNS; 84.1% with SF-539 CNS; 56.1% in the assay on UACC-257 melanoma.

As for `CCN(CC)CCOc1ccc(/C(=C(\C)c2ccc(F)c(OC)c2)c2ccc(Cl)cc2)cc1`, the growth with NCI-H23 lung was 25.6%; in the assay with NCI-H226 lung, 75.7%; with NCI-H322M lung, 65.7%; in the assay on HOP-62 NSCLC it was -4.66% (active); in the assay on NCI-H460 lung it was -54.2% (active); in the assay on HOP-92 NSCLC it was 20.4%. Besides, the growth in the assay with NCI-H522 lung is 26.9%; in the assay with A549/ATCC NSCLC, 30.7%; in the assay with 786-0 renal, -64.9% (active); in the assay on COLO 205 colon it was -58.6% (active); in the assay on DU-145 prostate, 41.3%; in the assay with K-562 leukemia, -7.49% (active). In addition, the growth was -81.6% (active) in the assay on MALME-3M melanoma; 27.9% in the assay on MDA-MB-231 breast; 53% in the assay with SF-268 CNS; -21.6% (active) in the assay on SF-295 CNS; -68.3% (active) with SF-539 CNS; 12.3% in the assay with UACC-257 melanoma.

For the compound `COc1cccc(/C=C2\COc3ccc(O)cc3C2=O)c1OC`, the growth in the assay on NCI-H23 lung was 86.6%; with NCI-H226 lung it was 95.2%; in the assay on NCI-H322M lung, 90.5%; in the assay with HOP-62 NSCLC, 88.4%; in the assay on NCI-H460 lung, 67.8%; in the assay with HOP-92 NSCLC it was 86.8%. Moreover, the growth is 28.7% in the assay with NCI-H522 lung; 105% in the assay on A549/ATCC NSCLC; 86.1% with 786-0 renal; 92.1% with COLO 205 colon; 45.1% with DU-145 prostate; 5.8% (active) with K-562 leukemia. Also, the growth with MALME-3M melanoma was 73.9%; in the assay with MDA-MB-231 breast, 85.1%; in the assay on SF-268 CNS, 85%; in the assay on SF-295 CNS it was 95.7%; in the assay on SF-539 CNS it was 72.2%; in the assay on UACC-257 melanoma it was 83.3%.

`C=CCO[C@H]1CO[C@H]2[C@@H]1OC[C@@H]2Oc1ccc(Nc2ccnc(Nc3ccc(O[C@H]4CO[C@H]5[C@@H]4OC[C@@H]5OCC=C)c(Cl)c3)n2)cc1Cl`: the growth is -47.8% (active) in the assay on NCI-H23 lung; 86.7% with NCI-H226 lung; -56.6% (active) in the assay with NCI-H322M lung; -25.5% (active) in the assay with HOP-62 NSCLC; -74% (active) in the assay with NCI-H460 lung; 83.3% in the assay on HOP-92 NSCLC. The growth was -29.9% (active) in the assay with NCI-H522 lung; -60.7% (active) in the assay on A549/ATCC NSCLC; -88.2% (active) with 786-0 renal; 29.2% with COLO 205 colon; -50.2% (active) with DU-145 prostate; -32.4% (active) with K-562 leukemia. In addition, the growth in the assay on MALME-3M melanoma is -95.8% (active); with MDA-MB-231 breast it was -92.8% (active); in the assay on SF-268 CNS, -61.6% (active); in the assay on SF-295 CNS it was -77.8% (active); in the assay with SF-539 CNS it was -87.5% (active); in the assay with UACC-257 melanoma it was 107%.

As for `C/C(Cc1ccc(Cl)cc1)=C(/c1ccc(Cl)cc1)c1ccc(OCCN(C)C)cc1`, the growth in the assay on NCI-H23 lung was 73.2%; in the assay on NCI-H226 lung, 104%; with NCI-H322M lung, 91.2%; with HOP-62 NSCLC, 99.2%; in the assay on NCI-H460 lung it was -46.9% (active); with HOP-92 NSCLC, 72%. The growth is 80.6% in the assay on NCI-H522 lung; 57.8% with A549/ATCC NSCLC; 61.7% in the assay on 786-0 renal; -59.2% (active) in the assay on COLO 205 colon; 62.3% in the assay on DU-145 prostate; -4.72% (active) in the assay on K-562 leukemia. Also, the growth in the assay on MALME-3M melanoma is 37.1%; in the assay on MDA-MB-231 breast, 74.1%; in the assay on SF-268 CNS, 85.6%; in the assay on SF-295 CNS, 97.2%; in the assay on SF-539 CNS it was 66.7%; with UACC-257 melanoma, 71.3%.

For `COc1cc2oc(-c3cccc(C(=O)Nc4ccc(C)cc4)c3)cc(=O)c2c(OC)c1OC`, the growth in the assay with NCI-H23 lung is 44.6%; in the assay on NCI-H226 lung it was 62.5%; in the assay on NCI-H322M lung it was 51.1%; in the assay with HOP-62 NSCLC, 22.1%; with NCI-H460 lung, 24.9%; in the assay with HOP-92 NSCLC, 22%. Moreover, the growth with NCI-H522 lung was 6.72% (active); with A549/ATCC NSCLC, 33.8%; in the assay with 786-0 renal, 22.1%; in the assay with COLO 205 colon it was 1.73% (active); with DU-145 prostate, 48.2%; with K-562 leukemia, 28%. Further, the growth in the assay with MALME-3M melanoma is 27.3%; in the assay on RXF 393 renal it was -7.43% (active); with SF-268 CNS, 57.7%; in the assay with SF-295 CNS it was -47% (active); with SF-539 CNS, 45.8%; in the assay on UACC-257 melanoma it was 29.9%.

Consider `CC(=O)c1ccc2c(c1)CCN2`, for which the growth with NCI-H23 lung was 102%; with NCI-H226 lung, 102%; with NCI-H322M lung, 101%; in the assay with HOP-62 NSCLC, 96.8%; with NCI-H460 lung it was 117%; with HOP-92 NSCLC, 82.5%. Besides, the growth is 91% in the assay on NCI-H522 lung; 98% with A549/ATCC NSCLC; 108% in the assay on 786-0 renal; 102% with COLO 205 colon; 104% in the assay with DU-145 prostate; 111% in the assay on K-562 leukemia. The growth in the assay on MDA-MB-231 breast was 96.1%; with RXF 393 renal, 107%; with SF-268 CNS it was 98.9%; in the assay with SF-295 CNS, 125%; in the assay with SF-539 CNS, 101%; in the assay with UACC-257 melanoma it was 104%.

`COc1ccc(C(=O)/C=C/C23c4ccccc4C(c4ccccc42)C2C(=O)NC(=O)C23)cc1` (centres undefined): the growth is 88.1% in the assay on NCI-H23 lung; 99.7% in the assay with NCI-H226 lung; 92.4% in the assay with NCI-H322M lung; 96.4% with HOP-62 NSCLC; 96.2% in the assay on NCI-H460 lung; 103% with HOP-92 NSCLC. The growth with NCI-H522 lung was 87%; in the assay with A549/ATCC NSCLC, 90.7%; in the assay on 786-0 renal, 103%; with DU-145 prostate, 97.4%; in the assay with K-562 leukemia, 86.3%; with MALME-3M melanoma it was 98%. For the same compound, the growth in the assay on MDA-MB-231 breast was 94.9%; with RXF 393 renal, 95.9%; with SF-268 CNS it was 90.5%; in the assay with SF-295 CNS it was 106%; in the assay on SF-539 CNS it was 89.9%; with UACC-257 melanoma, 89.4%.
